From PubChem BioAssay AID1494157 (National Center for Advancing Translational Sciences (NCATS), 2020)
Records with an inconclusive call do not appear. Activity calls are given as the source filed them. Calls come from the whole dose curve.

experiment: Confirmatory qHTS for inhibitors of MERS-S pseudo-typed particle cell entry; details: MERS-S pseudotyped particle entry, luciferase reporter; series mostly up to 57.1 µM

SMILES | Potency
Nc1nc(Cl)nc2c1ncn2C1CC(O)C(CO)O1 (stereo not drawn) | 12.1 µM (active)
Cc1cc(-n2c(=O)[nH]c(=O)n(C)c2=O)ccc1Oc1ccc(S(=O)(=O)C(F)(F)F)cc1 | 6.81 µM (active)
CC(C)OC(=O)OCOP(=O)(CO[C@H](C)Cn1cnc2c(N)ncnc21)OCOC(=O)OC(C)C | 0.0192 µM (active)
CC(=O)N1CCN(c2ccc(OC[C@H]3CO[C@](Cn4ccnc4)(c4ccc(Cl)cc4Cl)O3)cc2)CC1 | 7.64 µM (active)
CCN1CCN(Cc2ccc(Nc3ncc(F)c(-c4cc(F)c5nc(C)n(C(C)C)c5c4)n3)nc2)CC1 | 0.482 µM (active)
CCN(CC)CCNC(=O)c1c(C)[nH]c(/C=C2\C(=O)Nc3ccc(F)cc32)c1C | 4.29 µM (active)
COc1cc2nccc(Oc3ccc(NC(=O)NC4CC4)c(Cl)c3)c2cc1C(N)=O | 17.1 µM (active)
CC(C)OC(=O)[C@H](C)N[P@](=O)(CO[C@H](C)Cn1cnc2c(N)ncnc21)Oc1ccccc1 | 0.0152 µM (active)
O=C1CCc2ccc(OCCCCN3CCN(c4cccc(Cl)c4Cl)CC3)cc2N1 | 12.1 µM (active)
COc1cc(NS(C)(=O)=O)ccc1Nc1c2ccccc2nc2ccccc12 | 1.36 µM (active)
CC(=O)[C@]1(O)Cc2c(O)c3c(c(O)c2[C@@H](O[C@H]2C[C@H](N)[C@H](O)[C@H](C)O2)C1)C(=O)c1ccccc1C3=O | 2.15 µM (active)
c1ccc2c(c1)Sc1ccccc1N2CC1CN2CCC1CC2 (stereo not drawn) | 12.1 µM (active)
CCCCc1oc2ccccc2c1C(=O)c1cc(I)c(OCCN(CC)CC)c(I)c1 | 10.8 µM (active)
